From PubChem BioAssay (NCATS)
Results filed as inconclusive are left out. Activity calls are given as the source filed them. Unless noted, calls follow the shape of the full dose curve.

Key:
[1] = qHTS for Inhibitors of the Functional Ribonucleoprotein Complex (vRNP) of Lassa (LASV) Arenavirus: LASV Primary Screen - GLuc reporter signal (AID 1347082; calls by dose curve; tested in HEK293 reporter line; also: nearly all actives have a fitted effect of over 60% in size)
[2] = qHTS for Inhibitors of the Functional Ribonucleoprotein Complex (vRNP) of Lassa (LASV) Arenavirus: Viability assay - alamar blue signal for LASV Primary Screen (AID 1347083; calls by dose curve; tested in HEK293 reporter line; also: nearly all actives have a fitted effect of over 80% in size)
[3] = qHTS for Inhibitors of the Functional Ribonucleoprotein Complex (vRNP) of Lymphocytic Choriomeningitis Arenaviruses (LCMV): Viability assay - alamar blue signal for LCMV Primary Screen (AID 1347085; calls by dose curve; tested in HEK293 reporter line; also: nearly all actives have a fitted effect of over 80% in size)
[4] = molecular target: Nucleoprotein (Lymphocytic choriomeningitis virus (strain Armstrong)) (UniProt P09992); assay: qHTS for Inhibitors of the Functional Ribonucleoprotein Complex (vRNP) of Lymphocytic Choriomeningitis Arenaviruses (LCMV): LCMV Primary Screen - GLuc reporter signal (AID 1347086); also: nearly all actives have a fitted effect of over 70% in size

Measured: Potency
Also: series mostly up to about 57 µM.

Chain of Nucleoprotein (Lymphocytic choriomeningitis virus (strain Armstrong)) (P09992 whole entry, looked up): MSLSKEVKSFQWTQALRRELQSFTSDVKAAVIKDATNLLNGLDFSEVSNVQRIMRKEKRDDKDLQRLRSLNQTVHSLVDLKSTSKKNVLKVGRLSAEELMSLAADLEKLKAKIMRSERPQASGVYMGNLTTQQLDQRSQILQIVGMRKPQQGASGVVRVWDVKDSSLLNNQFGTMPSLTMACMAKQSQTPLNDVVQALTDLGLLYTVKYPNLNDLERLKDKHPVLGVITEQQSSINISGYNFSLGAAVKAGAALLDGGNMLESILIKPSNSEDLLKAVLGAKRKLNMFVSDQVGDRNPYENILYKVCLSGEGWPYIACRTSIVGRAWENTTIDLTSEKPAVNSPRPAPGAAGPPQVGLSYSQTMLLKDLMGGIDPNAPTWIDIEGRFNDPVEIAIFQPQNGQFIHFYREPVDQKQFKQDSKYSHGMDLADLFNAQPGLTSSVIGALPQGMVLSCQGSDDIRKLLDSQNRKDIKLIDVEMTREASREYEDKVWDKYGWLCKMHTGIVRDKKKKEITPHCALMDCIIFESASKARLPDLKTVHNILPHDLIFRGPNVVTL

COc1cccc(OC)c1
inactive: all assays above

C[C@@H]1OC(O[C@H]2[C@H](Oc3cc(O)c4c(=O)c(O)c(-c5ccc(O)cc5)oc4c3)O[C@H](CO)[C@@H](O)[C@@H]2O)[C@H](O)[C@H](O)[C@H]1O (stereo not given in full)
inactive: all assays above

CC(C)c1onc(-c2c(Cl)cccc2Cl)c1COc1ccc(C=Cc2cccc(C(=O)O)c2)c(Cl)c1
inactive: all assays above

COc1c2ccc(OCC/C(C)=C/C(=O)C=C(C)C)cc2nc2occc12
inactive: all assays above

CCc1ccc(O)c(OC)c1
inactive: all assays above

CC(C)(C)[N+]([O-])=Cc1ccc(S(=O)(=O)O)cc1S(=O)(=O)O
inactive: all assays above

Cc1ccc2c(c1)C(=O)c1ccccc1C2=O
inactive: all assays above

CCC(CC)C(=O)O
inactive: all assays above

COc1ccc([C@@H]2CC(=O)c3c(O)cc(O[C@@H]4OC(CO[C@@H]5OC(C)[C@H](O)[C@@H](O)[C@H]5O)[C@@H](O)[C@H](O)[C@H]4O)cc3O2)cc1O (stereo not given in full)
inactive: all assays above

C=C1[C@@H](OC(C)=O)CC[C@]2(C)[C@@H]1C[C@@H]1C[C@H](OC(C)=O)C(C)=C([C@@H](OC(C)=O)[C@@H]2OC(C)=O)C1(C)C
inactive: all assays above

CCc1cc(C(C)=NOCc2ccc(C3CCCCC3)c(C(F)(F)F)c2)ccc1CN1CC(C(=O)O)C1
inactive: all assays above

COc1c(Br)cc(Br)cc1C(=O)O
inactive: all assays above

CC1(C)CCC[C@]2(C)[C@H]3CCO[C@]3(C)CC[C@@H]12
inactive: all assays above

NC(C(=O)O)C1ON=C(Cl)C1O (stereo not given)
inactive: all assays above

CC(C)=CCOc1c2ccoc2c(OCC=C(C)C)c2oc(=O)ccc12
inactive: all assays above

CC(C)=CCC/C(C)=C/CC/C(C)=C/COc1ccc2ccc(=O)oc2c1
inactive: all assays above

COc1ccc2c(c1)OC[C@H]1c3cc4c(cc3O[C@@H]21)OCO4
inactive: all assays above

C#CCCCCCCCCCCCc1ccco1
inactive: all assays above

N#CC(=C(N)Sc1ccc(N)cc1)c1ccccc1C(F)(F)F
inactive: all assays above

C[C@H]1O[C@@H](O[C@H]2CC[C@@]3(C)C(CC[C@]4(C)C3C=C[C@]35OC[C@@]6(CCC(C)(C)C[C@H]63)[C@@H](O)C[C@]54C)[C@]2(C)CO)[C@H](O)[C@@H](O[C@@H]2O[C@H](CO)[C@@H](O)[C@H](O)[C@H]2O)[C@H]1O (stereo not given in full)
inactive: all assays above

C=C(CO)CC1CC(O)[C@]2(C)OC3CC4OC5C[C@]6(C)O[C@]7(C)CCC8OC9C[C@]%10(C)OC%11C(C)=CC(=O)OC%11CC%10OC9C[C@@H](C)C8OC7CC6O[C@]5(C)C/C=C\C4OC3CC2O1 (stereo not given in full)
inactive: all assays above

O=C1C[C@@H](c2ccc(O)c(O)c2)Oc2c1ccc(O[C@@H]1O[C@H](CO)[C@@H](O)[C@H](O)[C@H]1O)c2O
inactive: all assays above

COc1ccc(C2CC(=O)c3c(O)cc(O)cc3O2)c(CC=C(C)C)c1OC (stereo not given)
inactive: all assays above

O=C1Nc2ccccc2C(=O)N2CCC[C@@H]12
inactive: all assays above

CC(C)NC(=O)NC(C)C
inactive: all assays above

O=C1/C(=C\c2ccc(O)c(O)c2)Oc2c1ccc(O[C@@H]1O[C@H](CO)[C@@H](O)[C@H](O)[C@H]1O)c2O
inactive: all assays above

O=C1N[C@@H](Cc2c[nH]c3ccccc23)C(=O)N[C@H]1Cc1c[nH]c2ccccc12
inactive: all assays above

CC(C)C1=CC2=CC[C@@H]3[C@](C)(CCC[C@@]3(C)C(=O)O)[C@H]2CC1
inactive: all assays above

C[C@H]([C@@H](N)C(=O)N[C@@H](C(=O)O)[C@@H]1O[C@H](n2ccc(=O)[nH]c2=O)[C@@H](O)[C@H]1O)[C@@H](O)c1ccc(O)cn1
inactive: all assays above

O=c1cc(CCc2ccccc2)oc2cccc(O)c12
inactive: all assays above

CCCC1CCC(=O)O1 (stereo not given)
inactive: all assays above

CC(C)(O)C1CC[C@@]2(C)C3CCC4[C@@]5(C)CCCC(C)(C)C5C(O)C[C@]4(C)[C@]3(C)CC[C@@H]12 (stereo not given in full)
inactive: all assays above

C[C@@H]1CC[C@H]2[C@H](C)[C@H]3CC[C@H]4C5[C@@H](O)CC6=CC(=O)CC[C@]6(C)[C@H]5C[C@H]4C3C(=O)N2C1 (stereo not given in full)
inactive: all assays above

CC1(C)CCC[C@@]2(C)CC=C(C(=O)O)[C@@H]3C[C@]312
inactive: all assays above

CCC(=O)OCCC(C)CCC=C(C)C (stereo not given)
inactive: all assays above

O=c1c2ccccc2nc2n1CCC2
inactive: all assays above

CC1(C)C(CO)=CC(=O)C2=C1SCC(=O)N2
inactive: all assays above

COc1c2ccoc2c(OC[C@@H](O)C(C)(C)O)c2oc(=O)ccc12
inactive: all assays above

CN=CNc1ccc(C)cc1C
inactive: all assays above

O=C1c2ccccc2C(=O)c2c(O)ccc(O)c21
inactive: all assays above

CC(=O)OC1c2c(ccc3ccc(=O)oc23)OC(C)(C)C1OC(=O)CC(C)C (stereo not given)
inactive: all assays above

COC(=O)c1c(C)cc(O)c(C=O)c1O
inactive: all assays above

C[C@@]12CCC3[C@@](CCC4[C@@]3(C)CCC[C@@]4(C)C(=O)O)(CC1=O)C2 (stereo not given in full)
inactive: all assays above

C=CC[C@]12C=C(OC)C(=O)C=C1O[C@@H](c1ccc3c(c1)OCO3)[C@H]2C
inactive: all assays above

Cc1ccc2ccccc2n1
inactive: all assays above

C[N+]1([O-])[C@@H]2Cc3cc4c(cc3[C@@H]1Cc1cc3c(cc12)OCO3)OCO4 (stereo not given in full)
inactive: all assays above

CC1(C)C[C@H](O)[C@@]23C[C@@H](OC2=O)[C@]2(C)C(=CCC4[C@@]5(C)CC[C@H](O)C(C)(C)C5CC[C@]42C)[C@@H]3C1 (stereo not given in full)
inactive: all assays above

CCCCCCCCCCC(C)=O
inactive: all assays above

COc1cccc2c(=O)c3ccoc3n(C)c12
inactive: all assays above

O=c1[nH]c(O)c(/C=C2\C=Nc3ccccc32)[nH]1
inactive: all assays above

COc1ccc(-c2coc3cc(O)cc(O)c3c2=O)cc1OC
inactive: all assays above

CN(C)c1nc(Cc2ccc(NC(=O)c3ccc4ccccc4c3)cc2)nc(Cl)c1CC(=O)O
inactive: all assays above

CC/C=C\CC/C=C/CO
inactive: all assays above

COc1ccc2[nH]c3c(c2c1)CCn1c-3nc2ccccc2c1=O
inactive: all assays above

O=C(O)/C=C/c1ccc2c(c1)OCO2
inactive: all assays above

CC12CCC(=O)C=C1C(F)CC1C2C(O)CC2(C)C1CCC2(O)C(=O)CO (stereo not given)
inactive: all assays above

COC1C(O)C(O)C(O)C(O)C1O (stereo not given)
inactive: all assays above

C[C@@]12CC[C@H]3OC(=O)C=C3C1CC[C@@]13CC(CCC12)[C@](CO)(O[C@H]1O[C@H](CO)[C@@H](O)[C@H](O)[C@H]1O)C3 (stereo not given in full)
inactive: all assays above

CC1=CC(C/C(C)=C/COc2ccc3ccc(=O)oc3c2)OC1=O (stereo not given)
inactive: all assays above

CC1=CC[C@H](CC=O)C1(C)C
inactive: all assays above
